Reference: PubChem BioAssay
Activity calls are given as the source filed them. Unless noted, how the calls were made is not given here.

Experiments:
[1] = A549 cell viability effects, profiling panel, calcein-AM fluorescence, 48 h, basal (AID 1162); conditions: higher = more signal; further: test concentration not given here
[2] = adipocyte viability effects, profiling panel, cell-based, 3T3-L1 adipocytes, calcein-AM fluorescence, 48 h, basal (AID 1163); conditions: 3T3-L1 adipocytes viability, higher = more signal; further: test concentration not given here
[3] = HepG2 cell viability effects, profiling panel, calcein-AM fluorescence, 48 h, basal (AID 1164); conditions: higher = more signal; further: test concentration not given here
[4] = MM1S cell viability effects, profiling panel, calcein-AM fluorescence, 48 h, basal (AID 1165); conditions: higher = more signal;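 further: viability of MM1S multiple myeloma cells under basal unstimulated conditions; test concentration not given here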
[5] = basal RPMI8226 viability, no added stimulus, profiling panel, cell-based, calcein-AM fluorescence, 48 h, PK04 Diversity Set (AID 1166); conditions: RPMI8226 myeloma viability, higher = more signal;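 further: cells grown under basal conditions without added stimulus; test concentration not given here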
[6] = basal HepG2 mitochondrial membrane potential changes, profiling panel, cell-based, JC-1 fluorescence, 24 h, 100 nL compound (AID 1167); conditions: higher = more signal; further: test concentration not given here
[7] = basal 3T3-L1 adipocyte mitochondrial potential changes, profiling panel, cell-based, JC-1 fluorescence, 3T3-L1 adipocytes, 24 h, 100 nL compound (AID 1168); conditions: JC-1 mitochondrial fluorescence, higher = more signal, called active from +8 up or from −8 down; further: test concentration not given here
[8] = basal RPMI8226 mitochondrial membrane potential changes, profiling panel, cell-based, JC-1 fluorescence, 24 h, 100 nL compound (AID 1169); conditions: RPMI8226 myeloma, JC-1 mitochondrial potential fluorescence, higher = more signal; further: test concentration not given here
[9] = basal MM1S mitochondrial membrane potential changes, profiling panel, cell-based, JC-1 fluorescence, 24 h, 100 nL compound (AID 1170); conditions: higher = more signal; further: test concentration not given here
[10] = A549 lung cancer cell viability effects, profiling panel, resazurin fluorescence, 24 h, PK04 Diversity Set (AID 1171); conditions: higher = more signal, called active from +8 up or from −8 down; further: test concentration not given here
[11] = HepG2 liver cancer cell viability effects, profiling panel, resazurin fluorescence, 24 h, PK04 Diversity Set (AID 1172); conditions: higher = more signal; further: test concentration not given here
[12] = basal S. cerevisiae growth modulation, no modifier, primary screen, OD600, strain BY4716, 24 h, basal condition (AID 1173); conditions: OD600, 24 h, higher = more signal, called active from +8 up or from −8 down
[13] = MM1S myeloma cell viability, profiling panel, resazurin fluorescence, basal, 24 h, PK04 Diversity Set (AID 1174); conditions: higher = more signal, called active from +8 up or from −8 down;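 further: MM1S multiple myeloma cell line; test concentration not given here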
[14] = target: Dihydroorotate dehydrogenase (quinone), mitochondrial (Plasmodium falciparum (isolate 3D7)) (UniProt Q08210); assay: PfDHODH enzyme inhibitors, primary screen, biochemical, C-terminal His tag, absorbance 600 nm (AID 1175); conditions: DCIP absorbance 600 nm, higher = more signal, called active from +8 up or from −8 down;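 further: recombinant parasite enzyme with a five histidine tag at its C terminus; test concentration not given here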
[15] = P. aeruginosa biofilm formation inhibitors, primary screen, strain PAO1, LB-PBS medium, absorbance 600 nm (AID 1176); further: test concentration not given here; conditions: P. aeruginosa PAO1 growth/biofilm, A600, 12 h; higher = more signal
[16] = S. cerevisiae RM11-1a growth modifiers, primary screen, strain RM11-1a, OD600, basal, 24 h (AID 1177); conditions: OD600, 24 h, higher = more signal, called active from +8 up or from −8 down;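 further: cultures grown under basal conditions with no added stressor; test concentration not given here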
[17] = E. coli acrAB mutant growth effects, primary screen, E. coli filamentation inducers, strain DRC39, OD650, 24 h (AID 1178); conditions: higher = more signal, called active from +8 up or from −8 down;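 further: growth measured as culture turbidity by optical density at 650 nm; test concentration not given here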
[18] = E. coli acrAB mutant growth effects, primary screen, E. coli filamentation inducers, strain DRC39, OD650, 48 h (AID 1179);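 further: screen aims at cell division blockers that make cells filament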; conditions: E. coli DRC39 delta-acrAB growth, higher = more signal, called active from +8 up or from −8 down
[19] = RPMI8226 myeloma cell viability, profiling panel, resazurin fluorescence, basal, 24 h, PK04 Diversity Set (AID 1180); conditions: higher = more signal;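 further: RPMI8826 multiple myeloma cell line at 5000 cells per well; test concentration not given here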
[20] = target: E3 ubiquitin-protein ligase XIAP (Homo sapiens) (UniProt P98170); assay: XIAP binders, primary screen, biophysical, small-molecule microarray, fluorescence 635 nm (AID 1181); conditions: small-molecule microarray binding, higher = more signal;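 further: score merges 667 nm emission and signal to noise over triplicate slides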
E3 ubiquitin-protein ligase XIAP (Homo sapiens), sequence (P98170 whole entry, looked up): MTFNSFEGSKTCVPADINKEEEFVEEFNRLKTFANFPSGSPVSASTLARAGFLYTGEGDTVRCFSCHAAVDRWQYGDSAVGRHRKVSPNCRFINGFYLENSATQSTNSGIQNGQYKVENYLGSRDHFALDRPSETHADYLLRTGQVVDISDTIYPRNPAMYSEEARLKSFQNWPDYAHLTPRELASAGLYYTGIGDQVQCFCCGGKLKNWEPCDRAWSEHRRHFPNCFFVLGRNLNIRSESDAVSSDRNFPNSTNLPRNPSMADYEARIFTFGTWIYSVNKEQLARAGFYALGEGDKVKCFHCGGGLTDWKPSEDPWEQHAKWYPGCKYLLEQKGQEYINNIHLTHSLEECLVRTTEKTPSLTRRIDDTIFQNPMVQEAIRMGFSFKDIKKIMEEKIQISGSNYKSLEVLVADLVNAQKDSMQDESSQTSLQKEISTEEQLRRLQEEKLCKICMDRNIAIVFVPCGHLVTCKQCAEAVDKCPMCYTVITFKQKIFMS

Dihydroorotate dehydrogenase (quinone), mitochondrial (Plasmodium falciparum (isolate 3D7)), sequence (Q08210 whole entry, looked up): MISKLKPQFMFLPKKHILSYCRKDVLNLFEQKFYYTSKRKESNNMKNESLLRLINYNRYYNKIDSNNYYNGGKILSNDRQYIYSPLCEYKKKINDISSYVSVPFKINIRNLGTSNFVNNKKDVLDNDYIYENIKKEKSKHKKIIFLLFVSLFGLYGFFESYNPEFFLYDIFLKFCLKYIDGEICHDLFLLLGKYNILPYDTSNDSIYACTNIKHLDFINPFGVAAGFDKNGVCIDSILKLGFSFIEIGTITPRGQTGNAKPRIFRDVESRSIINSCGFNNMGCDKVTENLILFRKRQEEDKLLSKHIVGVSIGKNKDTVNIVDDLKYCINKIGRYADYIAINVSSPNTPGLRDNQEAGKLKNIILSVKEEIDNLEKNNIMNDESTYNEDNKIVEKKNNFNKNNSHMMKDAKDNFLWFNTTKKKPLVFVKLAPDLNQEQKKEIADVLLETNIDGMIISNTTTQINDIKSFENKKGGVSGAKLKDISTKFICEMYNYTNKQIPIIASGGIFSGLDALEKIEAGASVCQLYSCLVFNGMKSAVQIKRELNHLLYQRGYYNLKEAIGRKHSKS

SMILES	z-score [1]	z-score [2]	z-score [3]	z-score [4]	z-score [5]	z-score [6]	z-score [7]	z-score [8]	z-score [9]	z-score [10]	z-score [11]	z-score [12]	z-score [13]	composite z-score [14]	z-score [15]	z-score [16]	z-score [17]	z-score [18]	z-score [19]	composite z-score [20]
COc1ccc(CCNC(=O)[C@@]2(C)c3ccccc3C(=O)N(Cc3cc(F)cc(C(F)(F)F)c3)[C@H]2c2ccc(CO)cc2)cc1	0.805	0.766	0.41	-1.86	-2.07	0.857	-0.633 (inactive)	-0.601	1.08	0.396 (inactive)	-0.469	-0.513 (inactive)	1.02 (inactive)	0.917 (inactive)	0.593 (inactive)	1.1 (inactive)	0.568 (inactive)	0.453 (inactive)	0.652	0.003
O=C(c1ccccc1)N1Cc2ccccc2[C@@H]2OC(c3ccc(OCCCO)cc3)=N[C@]2(Cc2ccccc2)C1=O	-1.09	1.27	-0.795	-2.02	-3.92	-0.435	0.166 (inactive)	-1.11	0.106	-1.57 (inactive)	-0.448	-0.485 (inactive)	-1.79 (inactive)	0.369 (inactive)	2.05 (inactive)	0.843 (inactive)	-0.273 (inactive)	-0.749 (inactive)	-2.49	-0.102
Cc1ccc(C(C)CC(O)C2C=CC3C(=O)N(C)C(=O)C3N2NC(=O)OC(C)(C)C)o1 (stereo not given)	0.987	-0.515	0.917	-0.193	-0.883	-0.768	-0.632 (inactive)	-0.876	-0.357	0.543 (inactive)	-0.427	-0.626 (inactive)	-0.076 (inactive)	-0.166 (inactive)	0.434 (inactive)	0.66 (inactive)	-0.107 (inactive)	-0.354 (inactive)	0.0437	0.12
COC(=O)[C@@]1(Cc2ccc(F)cc2)[C@H]2c3cc(C(=O)N(C)C)n(Cc4nc5ccccc5[nH]4)c3C[C@H]2CN1C(=O)c1ccccc1	-0.788	-0.0882	-0.49	-1.09	-0.184	-0.0736	-0.156 (inactive)	-0.207	-2.16	0.406 (inactive)	0.455	0.681 (inactive)	-0.534 (inactive)	0.0187 (inactive)	0.315 (inactive)	0.22 (inactive)	-0.0051 (inactive)	0.12 (inactive)	-0.187	0.338
CN1C(=O)C2C=CC(C(O)C3CC=CCC3)N(NC(=O)OC(C)(C)C)C2C1=O (stereo not given)	0.414	-0.61	-0.622	-0.0764	-0.291	-1.58	-0.493 (inactive)	0.295	-0.121	-0.111 (inactive)	-1.53	-0.0428 (inactive)	-0.784 (inactive)	0.123 (inactive)	0.503 (inactive)	-0.0874 (inactive)	-0.791 (inactive)	-0.688 (inactive)	-1	0.579
Cc1ccc(S[C@]2(C(=O)NC3CC3)CC(=O)N(C3Cc4ccccc4C3)[C@@H]2c2ccc(CO)cc2)cc1	3.2	0.785	1.51	0.498	0.244	2.78	0.569 (inactive)	0.763	-0.0488	-1.23 (inactive)	-0.122	-0.612 (inactive)	0.0142 (inactive)	-1.85 (inactive)	0.472 (inactive)	-1.52 (inactive)	0.851 (inactive)	1.26 (inactive)	0.0919	-0.162
COc1ccc(C(O)C2C=CC3C(=O)NC(=O)C3N2Nc2ccccn2)cc1 (stereo not given)	-0.483	-0.0402	-0.454	-0.632	0.202	-0.69	-0.0063 (inactive)	-0.143	0.0564	-0.582 (inactive)	-0.396	0.0843 (inactive)	-0.285 (inactive)	0.91 (inactive)	0.366 (inactive)	0.31 (inactive)	-0.276 (inactive)	-0.401 (inactive)	-0.721	-0.893
C=C(/C(=C/C[C@@H](OC(C)=O)c1ccc(OCCO)cc1)c1cnc2ccccc2c1)C(C)C	2.72	1.39	1.25	-0.924	0.559	2.07	-1.27 (inactive)	-0.139	-1.17	0.685 (inactive)	1.22	-2.05 (inactive)	-0.318 (inactive)	-7.29 (inactive)	-0.165 (inactive)	-1.87 (inactive)	1.58 (inactive)	0.79 (inactive)	1.05	0.287
